Laboratory results from PubChem BioAssay (NCATS).
Records with an inconclusive call do not appear. Some compounds were tested as several samples or in several runs, with calls that do not always agree. A number with no mark means an inactive call. Calls of active or inactive are those of the source. Calls come from the whole dose curve; as a rule, active = well fitted cell-killing curve with a large enough effect; inconclusive = small, poorly fitted or top-dose-only effect, or effect the other way; inactive = no such curve, though single readings can be large or run the other way. Bridge positions count the residues as written; N and C are the ends. Square brackets hold non-standard residues; d marks the D form. Peptide text beside a SMILES is read from it. * marks the point of attachment. ξ: configuration not given here. Octanoyl(6-Me) = CCC(C)CCCCC(=O)*; ξThr(3R) = C[C@@H](O)C(N)C(=O)O; dDab = NCC[C@@H](N)C(=O)O; Dab = NCC[C@H](N)C(=O)O

Test: Viability qHTS for spleen associated tyrosine kinase inhibitor (SYKi) naive MV4-11 cells (AID 1963823); note: nearly all actives have a fitted effect of over 40% in size
Conditions: MV4-11 AML viability, CellTiter-Glo luminescence, 72 h; series mostly up to 45 µM; viability (% of control): at the top concentration
Source text: Department of Medicine, Hematology/Oncology
University Hospital Frankfurt, Germany.
Trials have shown promising clinical activity of the selective SYK inhibitor entospletinib in patients with high expressing HOXA9/MEIS1 acute leukemias. As the development of resistance mechanisms is a common problem in the use of targeted drugs, we performed a chemical library screen to identify drug sensitivities in SYK inhibitor resistant AML cells. […] Glucocorticoids are potent immunosuppressants which work in part by inhibiting the transcription of cytokine genes.
Described herein is a viability screen to look for activity in the SYK inhibitor naive cell line against four NCATS compound libraries (MIPE 5.0, NPC, NPACT, and Kinase) totaling 11372 compounds. Active hits were reacquired for confirmation and further secondary assay testing.
SEQUENCE No. (e.g., 1, 2, 3, etc.); […] (e.g., Cells, Incubation, Reagent, etc.); VALUE; DESCRIPTION.
1; Media; 2uL; white, solid-bottom Corning assay plate.
2; Compounds; 23nL; Echo acoustic dispenser.
3; Cell; 5uL; 500 cells per well.
4: Incubation; 72hr; 37 C, 5% CO2, 95% humidity.
5; Reagent; 3uL; CellTiter-Glo reagent (Promega).
6; Incubation; 10min; room temperature.
7; Detection; Luminescence; ViewLux plate reader (PerkinElmer).
NOTES (numbers refer to Sequence numbers above
1. Quantitative high-throughput screening (qHTS) of small molecule compounds was conducted on naive SYKi MV4-11 cell line.
2. Twenty-three nanoliter of small molecule compounds were added to each assay plates using the Echo acoustic dispenser (Beckman Coulter).
3. Cells were seeded into the assay plates at a final density of 500 cells in 5uL of media per well using the Multi-drop Combi dispenser.
4. Plates were covered with stainless steel gasketed lids and incubated for 72 hours at standard cell culture conditions.
5. Viability was assessed by adding 3uL of CellTiter-Glo detection reagent (Promega).
6. Plates were covered with gasket lids and incubated for 10 minutes at room temperature.
7. Luminescence was measured on a ViewLux plate reader (PerkinElmer).
Potency is the fitted concentration of half-maximal effect.

Compound	viability (% of control)	Potency
CC(=O)OCC1=C[C@H](O)[C@@H]2C(C(=O)O)=CO[C@@H](O[C@@H]3O[C@H](CO)[C@@H](O)[C@H](O)[C@H]3O)[C@H]12	83.5% [at 17.3 µM]	–
CC(c1c[nH]c2ccccc12)C(O)C(=O)O (stereo unspecified)	59.3%	–
Cc1c(N(C)C)c(=O)n(-c2ccccc2)n1C	66.4%	–
N#C/C(=C(/N)Sc1ccc(N)cc1)c1ccccc1C(F)(F)F	–	10.5 µM (active)
Nc1ncnc2c1ncn2[C@@H]1O[C@H](CO)[C@@H](O)[C@@H]1O	80.4%	–
CC(=O)O[C@H]1C[C@@H](O)C(C)(C)C2C[C@@H](OC(C)=O)[C@@]3(C)C4=CCC(C(CO)CC(O)C5OC5(C)C)[C@]4(C)CCC3[C@]21C (stereo partly specified)	59.9% [at 17.3 µM]	–
O=C(OCc1ccccc1O[C@@H]1O[C@H](CO)[C@@H](O)[C@H](O)[C@H]1O)C1(O)C=CCCC1O (stereo partly specified)	88.9% [at 17.3 µM]	–
C[C@H]1O[C@H](O[C@H]2[C@H](O)[C@@H](O)[C@@H](O[C@H]3[C@H](O)[C@@H](O)C(O)O[C@@H]3CO)O[C@@H]2CO)[C@H](O)[C@@H](O)[C@@H]1N[C@H]1C=C(CO)[C@@H](O)[C@H](O)[C@H]1O (stereo partly specified)	83.2%	–
CC1(C)CC[C@]2(C(=O)O[C@@H]3O[C@H](CO)[C@@H](O)[C@H](O)[C@H]3O)CC[C@]3(C)C(=CCC4[C@@]5(C)C[C@@H](O)[C@H](O)C(C)(C)C5[C@H](O)C[C@]43C)[C@@H]2[C@@H]1O (stereo partly specified)	74% [at 17.3 µM]	–
OC1(CN2CCC(COc3noc4cccc(O[C@@H]5CCOC5)c34)CC2)CCOCC1	56%	–
CC(C)C1CCC(C(=O)N[C@H](Cc2ccccc2)C(=O)O)CC1 (stereo partly specified)	85%	–
C[C@](N)(Cc1ccc(O)c(O)c1)C(=O)O	72%	–
COC(=O)C[C@@H]1C(C(=O)O)=CO[C@@H](O[C@@H]2O[C@H](CO)[C@@H](O)[C@H](O)[C@H]2O)/C1=C\COC(=O)/C=C\c1ccccc1	57% [at 17.3 µM]	–
COc1ccc(Cl)cc1C(=O)NCCc1ccc(S(=O)(=O)NC(=O)NC2CCCCC2)cc1	97.9%	–
CC(C)(C(=O)NCC(F)(F)C(F)(F)F)C(=O)NC1C(=O)Nc2ccccc2-c2ccccc21 (stereo unspecified)	–	14.6 µM (active)
C=CC(=O)Nc1cccc(C)c1Nc1ncc2cc(-c3c(Cl)c(OC)cc(OC)c3Cl)ccc2n1	–	1.03 µM (active)
CC1OC2O[C@H]3[C@@H](OCC(O)[C@H]3O)OC(=O)C34CCC(C)(C)CC3C3=CCC5C6(C)CC(O)C(OC7OC(CO)C(O)C(O)C7O[C@@H]7OC[C@H](OC(=O)CC(C)(O)CC(=O)OC1C(OC1OCC(O)C(O)C1O)C2O)[C@@H](O)[C@H]7O)C(C)(CO)C6CCC5(C)C3(C)CC4 (stereo partly specified)	–	8.93 µM (active)
C=C1CC[C@@H](O)[C@]2(C)CC[C@H]3C(=C)C(=O)O[C@@H]3[C@@H]12	–	18.4 µM (active)
CCC[C@@H]1C[C@@H](C(=O)N[C@H](C(C)Cl)[C@H]2O[C@H](SC)[C@H](O)[C@@H](O)[C@H]2O)N(C)C1 (stereo partly specified)	94.3%	–
CCOCCn1c(C2CCN(CCc3ccc(C(C)(C)C(=O)O)cc3)CC2)nc2ccccc21	64.5%	–

Compound	viability (% of control)	Potency
COc1cc2ncnc(Nc3ccc(O)cc3)c2cc1OC	–	3.26 µM (active)
CCOC(=O)c1ncn2c1CN(C)C(=O)c1cc(F)ccc1-2	–	inactive
O=P(O)(O)C(O)(Cc1cccnc1)P(=O)(O)O	–	inactive
CN[C@@H](C)[C@H]1[C@H](O)C[C@@]2(C)[C@@H]3CC[C@H]4C(C)(C)[C@@H](NC)CC[C@@]45C[C@@]35CC[C@]12C	79.2% [at 9.25 µM]	–
COc1ccnc(CCc2nc3ncccc3[nH]2)c1	69.9%	–
CC1(C)CC[C@]2(C(=O)O)CC[C@]3(C)C(=CCC4[C@@]5(C)CC[C@H](O[C@@H]6O[C@H](C(=O)O)[C@@H](O[C@@H]7OC[C@@H](O)[C@H](O)[C@H]7O)[C@H](O)[C@H]6O)C(C)(C)C5CC[C@]43C)C2C1O (stereo partly specified)	84.2% [at 17.3 µM]	–
CC(C)CCCC(C)N (stereo unspecified)	66%	–
O=C1NC(=O)c2cc(Nc3ccc(F)cc3)c(Nc3ccc(F)cc3)cc21	–	2.91 µM (active)
CC(=O)[C@@]1(O)CC[C@H]2[C@@H]3C[C@H](C)C4=CC(=O)C=C[C@]4(C)[C@@]3(F)[C@@H](O)C[C@@]21C	112%	–
CN(C)S(=O)(=O)c1ccc2c(c1)C(=Cc1cc3c([nH]1)CCCC3)C(=O)N2	–	0.833 µM (active)
CC1=C(CCC(C)O[C@@H]2O[C@H](CO)[C@@H](O)[C@H](O)[C@H]2O)C(C)(C)CCC1=O (stereo partly specified)	84.2%	–
CCC(C)CCCCC(=O)N[C@@H](CCN)C(=O)NC(C(=O)N[C@H](CCN)C(=O)N[C@@H]1CCNC(=O)C([C@@H](C)O)NC(=O)[C@@H](CCN)NC(=O)[C@@H](CCN)NC(=O)[C@@H](CC(C)C)NC(=O)[C@H](Cc2ccccc2)NC(=O)[C@H](CCN)NC1=O)[C@@H](C)O (stereo partly drawn) ({Octanoyl(6-Me)}-[Dab][ξThr(3R)][dDab][dDab][Dab]F[dL][dDab][dDab][ξThr(3R)]; lactam 4-C)	70.7%	–
O=C(Nc1ccc(S(=O)(=O)Nc2ccccc2Cl)c(Cl)c1)c1ccccn1	61.1%	–
CC/C=C\CC1C(=O)CCC1CC(=O)OC (stereo unspecified)	86.8%	–
C[C@@H]1CC[C@]2(C(=O)O)CC[C@]3(C)C(=CCC4[C@@]5(C)C[C@@H](O)[C@H](O)[C@@](C)(CO)C5CC[C@]43C)C2[C@]1(C)O (stereo partly specified)	76.2% [at 17.3 µM]	–
COc1cc(C[C@@H](CO)[C@H](CO)Cc2ccc(O)c(OC)c2)ccc1O	74.4%	–
CC1CCC2C(C(=O)O)=CC3(O)CC(C)(C)CC123 (stereo unspecified)	67.2%	–
CCCC1OC2C[C@@H]3[C@H]4CCC5=CC(=O)C=C[C@]5(C)[C@H]4C(O)C[C@]3(C)[C@]2(C(=O)CO)O1 (stereo partly specified)	–	16.6 µM (active)
CC[C@H](C)[C@@H]1NC(=O)[C@H](Cc2ccc(OC)cc2)NC(=O)CCCSC[C@@H](C(=O)N2CCC[C@H]2C(=O)N[C@@H](CC(C)C)C(=O)NCC(N)=O)NC(=O)[C@H](CC(N)=O)NC(=O)[C@H](CCC(N)=O)NC1=O	95.8%	–
CC[C@H](Nc1ncnc2nc[nH]c12)c1nc2cccc(F)c2c(=O)n1-c1ccccc1	57.2% [at 9.25 µM]	0.332 µM (active)
